Experimental data from ChEMBL document CHEMBL1961873, “Compounds: GSK PKIS; Assays: Nanosyn kinase panel” (2012).

Columns and labels:
[1] = target: Death-associated protein kinase 1 (Homo sapiens) (UniProt P53355); conditions: at 1 µM;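 also: each value is a mean inhibition figure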
[2] = target: T1, Serine/threonine-protein kinase DCLK2 (Homo sapiens) (UniProt Q8N568); conditions: at 0.1 µM
T1 sequence (whole entry): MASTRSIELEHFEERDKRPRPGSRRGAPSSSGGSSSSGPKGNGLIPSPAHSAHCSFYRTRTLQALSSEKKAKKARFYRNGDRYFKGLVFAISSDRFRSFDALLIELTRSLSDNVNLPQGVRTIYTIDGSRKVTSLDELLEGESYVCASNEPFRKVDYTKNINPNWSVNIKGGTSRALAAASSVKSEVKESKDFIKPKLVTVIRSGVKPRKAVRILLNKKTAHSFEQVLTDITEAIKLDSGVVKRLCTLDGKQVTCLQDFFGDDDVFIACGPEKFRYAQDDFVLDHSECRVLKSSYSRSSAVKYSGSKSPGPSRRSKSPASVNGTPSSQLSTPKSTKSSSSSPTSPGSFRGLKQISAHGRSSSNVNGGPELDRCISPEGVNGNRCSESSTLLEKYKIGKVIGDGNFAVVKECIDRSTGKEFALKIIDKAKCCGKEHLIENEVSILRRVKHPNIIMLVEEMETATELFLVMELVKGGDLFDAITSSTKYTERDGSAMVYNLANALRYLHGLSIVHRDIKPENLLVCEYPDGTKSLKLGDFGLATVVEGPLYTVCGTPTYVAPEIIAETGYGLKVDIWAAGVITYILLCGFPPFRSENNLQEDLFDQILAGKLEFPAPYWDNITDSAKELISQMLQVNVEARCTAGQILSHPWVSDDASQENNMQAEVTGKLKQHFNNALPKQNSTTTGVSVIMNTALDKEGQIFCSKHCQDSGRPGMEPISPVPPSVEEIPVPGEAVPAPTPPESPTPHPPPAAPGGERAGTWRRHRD

[3] = target: T1, Serine/threonine-protein kinase DCLK2 (Homo sapiens); conditions: at 1 µM
[4] = target: MAP kinase-activated protein kinase 2 (Homo sapiens) (UniProt P49137); conditions: at 0.1 µM
Chain of MAP kinase-activated protein kinase 2 (Homo sapiens) (P49137 whole entry, looked up): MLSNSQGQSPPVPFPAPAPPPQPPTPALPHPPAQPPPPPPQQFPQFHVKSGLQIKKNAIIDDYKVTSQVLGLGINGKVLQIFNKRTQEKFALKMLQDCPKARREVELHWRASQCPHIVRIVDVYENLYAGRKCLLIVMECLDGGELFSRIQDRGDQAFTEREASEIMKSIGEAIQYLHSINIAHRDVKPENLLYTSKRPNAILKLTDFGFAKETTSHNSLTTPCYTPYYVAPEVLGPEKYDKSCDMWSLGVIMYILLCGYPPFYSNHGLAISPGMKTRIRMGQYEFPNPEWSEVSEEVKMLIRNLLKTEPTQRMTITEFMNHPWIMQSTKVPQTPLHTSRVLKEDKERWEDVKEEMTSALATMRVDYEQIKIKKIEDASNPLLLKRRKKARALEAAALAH

[5] = target: MAP kinase-activated protein kinase 2 (Homo sapiens) (UniProt P49137); conditions: at 1 µM
[6] = target: MAP kinase-activated protein kinase 3 (Homo sapiens) (UniProt Q16644); conditions: at 0.1 µM
Chain of MAP kinase-activated protein kinase 3 (Homo sapiens) (Q16644 whole entry, looked up): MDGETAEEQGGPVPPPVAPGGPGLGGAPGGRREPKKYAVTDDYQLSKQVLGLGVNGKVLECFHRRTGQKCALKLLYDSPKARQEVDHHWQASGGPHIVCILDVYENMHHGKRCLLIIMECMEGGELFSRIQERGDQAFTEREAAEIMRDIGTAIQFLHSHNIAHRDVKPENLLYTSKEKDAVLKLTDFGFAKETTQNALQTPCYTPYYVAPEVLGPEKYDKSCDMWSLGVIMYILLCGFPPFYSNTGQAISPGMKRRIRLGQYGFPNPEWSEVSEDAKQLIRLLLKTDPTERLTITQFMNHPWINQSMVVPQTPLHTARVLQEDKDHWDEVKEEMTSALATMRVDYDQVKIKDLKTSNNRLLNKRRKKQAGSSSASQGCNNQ

[7] = target: MAP kinase-activated protein kinase 3 (Homo sapiens) (UniProt Q16644); conditions: at 1 µM
[8] = target: Serine/threonine-protein kinase MARK1 (Homo sapiens) (UniProt Q9P0L2); conditions: at 0.1 µM
Chain of Serine/threonine-protein kinase MARK1 (Homo sapiens) (Q9P0L2 whole entry, looked up): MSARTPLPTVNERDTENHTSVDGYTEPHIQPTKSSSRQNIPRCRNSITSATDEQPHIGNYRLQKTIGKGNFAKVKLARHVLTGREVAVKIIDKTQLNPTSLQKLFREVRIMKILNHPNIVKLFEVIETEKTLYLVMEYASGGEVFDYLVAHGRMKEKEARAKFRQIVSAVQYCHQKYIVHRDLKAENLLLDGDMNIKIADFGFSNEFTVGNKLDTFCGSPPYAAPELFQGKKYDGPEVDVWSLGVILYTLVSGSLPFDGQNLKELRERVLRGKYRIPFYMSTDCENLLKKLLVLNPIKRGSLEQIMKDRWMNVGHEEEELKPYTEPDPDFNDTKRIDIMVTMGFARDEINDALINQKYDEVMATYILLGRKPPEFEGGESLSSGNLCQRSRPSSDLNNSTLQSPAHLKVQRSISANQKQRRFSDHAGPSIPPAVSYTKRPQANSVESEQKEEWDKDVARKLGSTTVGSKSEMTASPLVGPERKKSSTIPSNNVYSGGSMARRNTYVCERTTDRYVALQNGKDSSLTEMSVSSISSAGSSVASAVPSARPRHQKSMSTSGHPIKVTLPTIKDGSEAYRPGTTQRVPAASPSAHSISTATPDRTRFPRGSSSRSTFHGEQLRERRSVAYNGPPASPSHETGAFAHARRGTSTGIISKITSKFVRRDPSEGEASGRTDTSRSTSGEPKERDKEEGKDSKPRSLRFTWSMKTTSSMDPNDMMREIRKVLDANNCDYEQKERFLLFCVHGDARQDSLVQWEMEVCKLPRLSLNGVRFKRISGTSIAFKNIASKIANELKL

[9] = target: Serine/threonine-protein kinase MARK1 (Homo sapiens) (UniProt Q9P0L2); conditions: at 1 µM
[10] = target: MAP/microtubule affinity-regulating kinase 3 (Homo sapiens) (UniProt P27448); conditions: at 0.1 µM
Chain of MAP/microtubule affinity-regulating kinase 3 (Homo sapiens) (P27448 whole entry, looked up): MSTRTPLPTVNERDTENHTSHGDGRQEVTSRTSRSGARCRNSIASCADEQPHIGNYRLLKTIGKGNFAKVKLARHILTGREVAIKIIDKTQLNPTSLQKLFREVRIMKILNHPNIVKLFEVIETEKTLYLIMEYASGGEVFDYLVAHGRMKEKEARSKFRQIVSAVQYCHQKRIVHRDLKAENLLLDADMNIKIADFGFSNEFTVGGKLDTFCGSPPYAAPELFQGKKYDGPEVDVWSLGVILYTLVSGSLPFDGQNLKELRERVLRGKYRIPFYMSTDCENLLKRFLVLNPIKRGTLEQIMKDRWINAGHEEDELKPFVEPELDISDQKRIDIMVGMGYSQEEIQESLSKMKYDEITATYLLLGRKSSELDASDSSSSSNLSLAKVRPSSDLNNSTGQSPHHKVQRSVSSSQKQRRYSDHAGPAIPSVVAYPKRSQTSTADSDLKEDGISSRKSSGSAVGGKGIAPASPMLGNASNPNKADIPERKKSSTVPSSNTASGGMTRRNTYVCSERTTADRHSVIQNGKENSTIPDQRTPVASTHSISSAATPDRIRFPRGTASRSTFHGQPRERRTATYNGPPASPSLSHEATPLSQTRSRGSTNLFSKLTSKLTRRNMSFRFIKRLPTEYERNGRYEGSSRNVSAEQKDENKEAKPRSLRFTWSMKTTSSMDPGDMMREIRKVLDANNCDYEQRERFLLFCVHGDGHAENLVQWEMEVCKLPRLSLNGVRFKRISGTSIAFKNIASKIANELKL

[11] = target: MAP/microtubule affinity-regulating kinase 3 (Homo sapiens) (UniProt P27448); conditions: at 1 µM
[12] = target: T2, MAP/microtubule affinity-regulating kinase 4 (Homo sapiens) (UniProt Q96L34); conditions: at 0.1 µM
T2 sequence (whole entry): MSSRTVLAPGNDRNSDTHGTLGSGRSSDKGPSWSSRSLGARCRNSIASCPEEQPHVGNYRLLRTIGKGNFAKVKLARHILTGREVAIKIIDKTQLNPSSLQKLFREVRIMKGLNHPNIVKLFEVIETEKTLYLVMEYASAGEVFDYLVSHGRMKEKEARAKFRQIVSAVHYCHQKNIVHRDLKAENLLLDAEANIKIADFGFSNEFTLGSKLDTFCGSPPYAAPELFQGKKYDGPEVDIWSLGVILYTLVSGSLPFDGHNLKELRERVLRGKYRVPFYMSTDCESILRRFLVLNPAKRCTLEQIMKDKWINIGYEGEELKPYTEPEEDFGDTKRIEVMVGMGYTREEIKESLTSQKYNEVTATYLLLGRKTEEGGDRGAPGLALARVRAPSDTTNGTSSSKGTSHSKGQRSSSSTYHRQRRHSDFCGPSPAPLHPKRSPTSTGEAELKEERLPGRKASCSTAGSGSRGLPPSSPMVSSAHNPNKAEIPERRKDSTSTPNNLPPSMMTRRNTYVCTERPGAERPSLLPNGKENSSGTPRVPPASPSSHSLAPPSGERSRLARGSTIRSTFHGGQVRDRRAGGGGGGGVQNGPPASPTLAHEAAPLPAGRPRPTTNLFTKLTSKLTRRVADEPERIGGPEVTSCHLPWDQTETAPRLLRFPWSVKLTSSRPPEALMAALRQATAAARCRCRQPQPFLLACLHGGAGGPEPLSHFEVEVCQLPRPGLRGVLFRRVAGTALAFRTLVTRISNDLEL

[13] = target: T2, MAP/microtubule affinity-regulating kinase 4 (Homo sapiens); conditions: at 1 µM
[14] = target: Maternal embryonic leucine zipper kinase (Homo sapiens) (UniProt Q14680); conditions: at 0.1 µM
Chain of Maternal embryonic leucine zipper kinase (Homo sapiens) (Q14680 whole entry, looked up): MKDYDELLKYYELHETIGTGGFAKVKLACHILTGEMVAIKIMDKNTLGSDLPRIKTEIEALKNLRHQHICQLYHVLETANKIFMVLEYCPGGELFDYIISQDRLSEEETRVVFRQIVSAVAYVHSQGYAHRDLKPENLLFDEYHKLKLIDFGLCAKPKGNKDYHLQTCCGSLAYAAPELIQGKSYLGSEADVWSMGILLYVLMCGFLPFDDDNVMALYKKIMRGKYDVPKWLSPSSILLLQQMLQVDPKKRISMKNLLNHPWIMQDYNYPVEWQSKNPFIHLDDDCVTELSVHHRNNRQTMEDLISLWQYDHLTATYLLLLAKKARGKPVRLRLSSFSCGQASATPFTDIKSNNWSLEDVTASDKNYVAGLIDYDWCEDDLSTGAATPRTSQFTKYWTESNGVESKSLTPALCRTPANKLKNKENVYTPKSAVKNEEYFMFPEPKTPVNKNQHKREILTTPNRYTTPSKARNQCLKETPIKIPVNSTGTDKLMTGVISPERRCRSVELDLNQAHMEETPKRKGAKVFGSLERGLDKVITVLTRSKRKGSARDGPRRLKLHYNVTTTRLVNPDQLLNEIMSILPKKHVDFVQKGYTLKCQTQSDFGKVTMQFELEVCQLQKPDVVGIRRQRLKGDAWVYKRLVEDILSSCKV

[15] = target: Maternal embryonic leucine zipper kinase (Homo sapiens) (UniProt Q14680); conditions: at 1 µM
[16] = target: MAP kinase-interacting serine/threonine-protein kinase 1 (Homo sapiens) (UniProt Q9BUB5); conditions: at 0.1 µM
Chain of MAP kinase-interacting serine/threonine-protein kinase 1 (Homo sapiens) (Q9BUB5 whole entry, looked up): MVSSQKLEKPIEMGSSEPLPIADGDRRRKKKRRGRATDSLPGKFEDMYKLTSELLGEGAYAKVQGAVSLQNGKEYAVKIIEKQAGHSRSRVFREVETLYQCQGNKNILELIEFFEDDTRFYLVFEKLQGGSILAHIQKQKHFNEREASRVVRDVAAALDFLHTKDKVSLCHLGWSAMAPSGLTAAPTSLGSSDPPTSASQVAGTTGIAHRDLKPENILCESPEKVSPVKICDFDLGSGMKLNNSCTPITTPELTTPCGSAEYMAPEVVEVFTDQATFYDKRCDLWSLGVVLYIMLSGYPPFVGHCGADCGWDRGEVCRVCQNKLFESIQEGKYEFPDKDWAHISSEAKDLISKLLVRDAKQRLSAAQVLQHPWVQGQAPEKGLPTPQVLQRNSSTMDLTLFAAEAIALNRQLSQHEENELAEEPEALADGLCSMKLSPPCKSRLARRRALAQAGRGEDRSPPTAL

[17] = target: MAP kinase-interacting serine/threonine-protein kinase 1 (Homo sapiens) (UniProt Q9BUB5); conditions: at 1 µM
[18] = target: MAP kinase-interacting serine/threonine-protein kinase 2 (Homo sapiens) (UniProt Q9HBH9); conditions: at 0.1 µM
Chain of MAP kinase-interacting serine/threonine-protein kinase 2 (Homo sapiens) (Q9HBH9 whole entry, looked up): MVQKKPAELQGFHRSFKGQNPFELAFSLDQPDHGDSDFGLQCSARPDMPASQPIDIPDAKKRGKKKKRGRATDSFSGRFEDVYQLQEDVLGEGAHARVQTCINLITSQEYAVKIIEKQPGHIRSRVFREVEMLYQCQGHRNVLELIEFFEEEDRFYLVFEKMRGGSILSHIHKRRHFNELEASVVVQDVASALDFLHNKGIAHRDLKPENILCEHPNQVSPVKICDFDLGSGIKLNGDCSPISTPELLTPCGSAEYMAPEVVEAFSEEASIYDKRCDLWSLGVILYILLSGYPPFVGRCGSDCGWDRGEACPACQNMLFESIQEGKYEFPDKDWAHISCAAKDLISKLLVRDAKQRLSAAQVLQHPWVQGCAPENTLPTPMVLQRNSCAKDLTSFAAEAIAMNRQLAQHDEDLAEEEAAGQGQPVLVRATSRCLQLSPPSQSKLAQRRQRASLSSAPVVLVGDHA

[19] = target: MAP kinase-interacting serine/threonine-protein kinase 2 (Homo sapiens) (UniProt Q9HBH9); conditions: at 1 µM
[20] = target: Serine/threonine-protein kinase MARK2 (Homo sapiens) (UniProt Q7KZI7); conditions: at 0.1 µM;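 also: mean percent inhibition of PAR-1Balpha kinase activity, reported from the GSK PKIS screen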
Chain of Serine/threonine-protein kinase MARK2 (Homo sapiens) (Q7KZI7 whole entry): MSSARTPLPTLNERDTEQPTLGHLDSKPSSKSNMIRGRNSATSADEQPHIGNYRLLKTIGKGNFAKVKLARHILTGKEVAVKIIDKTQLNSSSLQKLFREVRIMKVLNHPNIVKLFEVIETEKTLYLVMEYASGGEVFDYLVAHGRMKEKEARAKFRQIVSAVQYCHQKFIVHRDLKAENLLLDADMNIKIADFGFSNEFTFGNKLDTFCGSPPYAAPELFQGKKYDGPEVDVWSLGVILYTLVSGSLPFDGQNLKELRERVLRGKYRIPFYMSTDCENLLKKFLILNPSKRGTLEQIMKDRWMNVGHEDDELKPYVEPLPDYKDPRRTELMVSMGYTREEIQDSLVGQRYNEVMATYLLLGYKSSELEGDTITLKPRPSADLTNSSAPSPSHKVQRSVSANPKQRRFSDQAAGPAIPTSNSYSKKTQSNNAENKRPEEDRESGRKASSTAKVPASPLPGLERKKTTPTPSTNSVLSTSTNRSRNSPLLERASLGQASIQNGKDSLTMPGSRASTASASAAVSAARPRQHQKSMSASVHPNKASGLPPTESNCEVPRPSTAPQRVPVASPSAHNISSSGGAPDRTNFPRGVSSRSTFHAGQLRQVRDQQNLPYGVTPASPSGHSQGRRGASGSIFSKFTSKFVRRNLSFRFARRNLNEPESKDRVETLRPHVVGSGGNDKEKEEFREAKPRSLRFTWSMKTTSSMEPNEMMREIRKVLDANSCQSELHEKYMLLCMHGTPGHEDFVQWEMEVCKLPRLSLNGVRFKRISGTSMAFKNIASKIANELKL

Compound	inhibition [1] [%]	inhibition [2] [%]	inhibition [3] [%]	inhibition [4] [%]	inhibition [5] [%]	inhibition [6] [%]	inhibition [7] [%]	inhibition [8] [%]	inhibition [9] [%]	inhibition [10] [%]	inhibition [11] [%]	inhibition [12] [%]	inhibition [13] [%]	inhibition [14] [%]	inhibition [15] [%]	inhibition [16] [%]	inhibition [17] [%]	inhibition [18] [%]	inhibition [19] [%]	inhibition [20] [%]
C[C@@H](Oc1cc(-n2cnc3ccc(OCC4CCN(C)CC4)cc32)sc1C(N)=O)c1ccccc1C(F)(F)F	3.7	-1.44	0.02	-1.73	-1.24	-0.96	-1.6	8.37	50.7	6.29	57.6	8.72	49.9	0.09	22	0.35	1.61	1.1	4.25	8.53
O=C(Nc1ccc(Oc2ccc3[nH]c(NC(=O)c4ccco4)nc3c2)cc1)Nc1cc(C(F)(F)F)ccc1F	-1.29	-4.07	-5.38	-0.82	-1.43	2.85	16.3	-1.16	0.35	-0.52	-0.23	0.1	2.11	0.54	8.57	3.42	28.4	2.04	37.3	-0.8
COc1cc(/C=N/Nc2ncnc3c2cnn3C(C)C)ccc1O	0.9	2.33	1.29	0.78	0.4	0.97	0.08	2.39	4.77	0.28	0.41	0.37	4.17	26.7	80.3	1.07	5.78	1.33	2.77	-0.89
NS(=O)(=O)c1cccc(-c2cc3ccncc3cc2OCc2ccccc2)c1	7.29	0.9	0.91	2.83	3.32	4.06	3.27	5.91	9.52	5.98	9.67	2.91	6.29	4.44	6.24	3.03	6.7	3.83	25.1	3.3
CCS(=O)(=O)c1ccc(OC)c(Nc2nccc(N(C)c3ccc4c(C)n[nH]c4c3)n2)c1	4.98	-0.1	2.14	2.62	1.63	3.91	6.4	2.93	3.99	3.81	3.79	2.78	3.51	3.25	6.92	3.05	3.58	0.35	3.48	0.55
C[C@@H](Oc1cc(-n2cnc3ccc(OC[C@@H](O)CO)cc32)sc1C(N)=O)c1ccccc1Cl	-5.26	0.92	-6.84	-0.75	-0.94	-0.21	-0.73	0.87	5.71	0.4	5.81	1.02	5.24	-2.58	3.21	-0.74	2.69	0.15	2.94	-0.27
COc1cc2ncnc(Nc3ccc(C)c(O)c3)c2cc1OC	6.25	2.8	0.34	3.52	3.42	5.93	7.13	4.14	7.86	4.06	6.46	1.47	4.13	5.67	8.15	6.8	30.9	3.13	15.8	2.85
Cc1ccc2c(-c3ccnc(Nc4ccc5c(c4)OCCO5)n3)c(-c3ccc(C(F)(F)F)cc3)nn2n1	1.35	-1.42	-0.35	0.41	-0.12	2.89	10.8	1.39	2.56	-1.05	5.36	1.96	3.07	-1.46	0.19	0.37	-0.05	0.66	1.73	-0.06
CCS(=O)(=O)c1ccc(OC)c(Nc2ncc(-c3cccc(OC)c3)o2)c1	4.19	0.56	-0.14	0.86	0.67	1.43	3.53	1.2	2.37	3.96	2.05	0.15	1.64	2.89	11.4	4.25	17	1.44	10.6	-0.52
Nc1nccc(-c2c(-c3ccc(F)cc3)ncn2CCCN2CCOCC2)n1	5.9	2.38	-0.25	2.78	2.33	9.94	23.5	3.81	6.99	2.18	8.72	1.4	1.82	9.7	2.83	2.6	7.69	1.53	0.94	3.08
CS(=O)(=O)CCNCc1nc(-c2ccc3ncnc(Nc4ccc(OCc5cccc(C(F)(F)F)c5)cc4)c3c2)cs1	2.59	-1.01	0.18	0.97	1.7	2.23	2.67	1	1.98	0.8	1.92	-0.17	1.58	0.45	2.55	3.67	7.54	0.84	6.94	0.22
Cc1nc(-c2ccccc2)n2nc(NCCCN3CCOCC3)ncc12	1.62	-0.46	1.45	1.25	2.01	1.51	1.12	0.92	3	0.93	4.15	1.2	2.72	1.4	1.29	2.43	4.9	1.85	3.34	-0.89
[O-][S+]1CCN(Cc2ccc(-c3ccc4ncnc(Nc5ccc(OCc6ccccc6)c(Cl)c5)c4c3)o2)CC1	0.97	0.43	1.8	1	0.44	6.01	8.71	1.37	2.21	-0.92	2.17	1.29	2.1	2.37	5.78	1.69	5.98	0.13	8.54	0.59
